Assay outcomes: PubChem, Sanford-Burnham Center for Chemical Genomics
MPTP block: blocks calcium-induced mitochondrial swelling; isolated mouse mitochondria, Ca2+ swelling absorbance, 30 min; inhibition, % at 10 µM; 1.4% of 360,000 active; AID 602449;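 active = inhibition of 50% or more, scaled per plate between neutral and stimulator controls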;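 also: 0% = DMSO wells given calcium and 100% = 1 mM EGTA wells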
TIM10 inh: growth inhibitors of TIM10 yeast strain; S. cerevisiae TIM10 strain growth, BacTiter-Glo luminescence, 24 h; inhibition, % at 10 µM; 1.4% of 330,000 active; AID 463195;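 active = inhibition of 40% or more at the single tested concentration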;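 also: wild-type TIM10 isogenic control strain grown at permissive 25 °C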
tim23-1 inh: inhibits growth of tim23-1 mutant yeast | S. cerevisiae tim23-1 growth, BacTiter-Glo luminescence, 24 h | inhibition, % at 20 µM | 1.3% of 330,000 active;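 active = growth inhibition of the mutant yeast at or above 50%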;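 also: temperature-sensitive mutant grown at 25 °C; plate controls were DMSO-treated mutant yeast for no effect and medium wells lacking yeast for full effect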
Mdm2-MdmX inh: human Mdm2/MdmX binding inhibition; O15151+Q00987; SaOS-2 split-luciferase Mdm2/MdmX complementation, luminescence; inhibition, % at 8 µM; 3% of 330,000 active;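 active = inhibition of at least 50% at 8 µM in the primary screen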
Target sequence (O15151 whole entry, looked up): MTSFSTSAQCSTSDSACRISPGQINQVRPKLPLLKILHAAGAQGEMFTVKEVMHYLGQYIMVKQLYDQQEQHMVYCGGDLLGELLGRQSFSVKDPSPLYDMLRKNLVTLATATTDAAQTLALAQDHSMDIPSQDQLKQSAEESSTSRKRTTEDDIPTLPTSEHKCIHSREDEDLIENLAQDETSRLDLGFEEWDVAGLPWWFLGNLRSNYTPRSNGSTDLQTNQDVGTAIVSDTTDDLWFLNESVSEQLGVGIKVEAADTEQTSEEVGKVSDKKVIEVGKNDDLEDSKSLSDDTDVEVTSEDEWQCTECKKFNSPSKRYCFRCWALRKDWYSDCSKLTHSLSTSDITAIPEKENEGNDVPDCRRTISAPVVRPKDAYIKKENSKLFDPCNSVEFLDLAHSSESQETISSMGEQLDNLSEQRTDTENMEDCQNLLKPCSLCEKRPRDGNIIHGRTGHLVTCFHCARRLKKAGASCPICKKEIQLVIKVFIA
Target sequence (Q00987 whole entry, looked up): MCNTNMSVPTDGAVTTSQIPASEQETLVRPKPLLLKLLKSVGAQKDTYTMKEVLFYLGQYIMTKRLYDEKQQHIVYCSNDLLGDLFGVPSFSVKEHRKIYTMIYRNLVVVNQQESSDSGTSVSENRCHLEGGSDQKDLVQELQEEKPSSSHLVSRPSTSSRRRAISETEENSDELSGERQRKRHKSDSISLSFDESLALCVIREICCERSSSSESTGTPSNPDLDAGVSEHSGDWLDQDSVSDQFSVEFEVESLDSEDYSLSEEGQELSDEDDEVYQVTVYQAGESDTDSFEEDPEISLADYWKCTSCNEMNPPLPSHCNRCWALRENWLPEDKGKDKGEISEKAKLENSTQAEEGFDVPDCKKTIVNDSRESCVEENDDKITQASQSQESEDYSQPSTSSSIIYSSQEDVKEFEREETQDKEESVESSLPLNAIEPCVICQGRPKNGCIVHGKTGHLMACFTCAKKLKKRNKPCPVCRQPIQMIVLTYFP
tim10-1 inh: tim10-1 yeast growth inhibition | S. cerevisiae tim10-1 ts strain growth, BacTiter-Glo, 24 h | inhibition, % at 20 µM | 2.2% of 330,000 active | AID 463190;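 active = inhibition of at least 40%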;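 also: mutant grown at 25 °C; 0% = DMSO wells with yeast and 100% = wells holding no yeast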
tim23-1 confirm: tim23-1 yeast growth inhibition, confirmed. shares compounds with tim23-1 inh. S. cerevisiae tim23-1 growth, BacTiter-Glo luminescence, 24 h. inhibition, % at 20 µM. 83% of 4,400 active;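 active = inhibition above about 39% in either of two replicate wells at 20 µM, limit read from the data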;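 also: temperature-sensitive tim23-1 mutant grown at 25 °C; 0% = DMSO wells with yeast and 100% = medium wells without yeast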
* hit, by the source's call; nt = not tested or not shown. Rows were chosen to be rich in hits. Some 6.3% of all compounds tested hit in one or more screens of this group.

SMILES | MPTP block | TIM10 inh | tim23-1 inh | Mdm2-MdmX inh | tim10-1 inh | tim23-1 confirm
COc1cc(C(O)c2nc(-c3ccncc3)cs2)ccc1F (centres undefined) | 2.5 | nt | nt | nt | nt | nt
Cn1c(=O)c(C(=O)NNC(=O)c2ccccc2Br)c(O)c2ccccc21 | 0.5 | 32.8 | 50.8* | 46.1 | 6.6 | 35.3
Cc1ccc(OCC(=O)Nc2ccc(S(=O)(=O)N(C)C3CCN(C)CC3)cc2)c(C)c1 | -1.1 | 6.4 | -6.8 | 22.8 | 5.1 | nt
C/C(=N\NC(=O)c1ccccc1OCCOc1ccccc1)c1ccccc1F | 0.7 | 3.2 | 53.4* | 34.1 | 9.8 | 37.2
O=C(NC(=S)NCc1ccccc1)C1CCCCC1 | 3.1 | 13.1 | 54.8* | 41.8 | 20.2 | 26.2
O=C(Nc1ccc(-c2cn3ccccc3n2)cc1)c1ccc(Cl)cc1 | 2.0 | 2.6 | 11.5 | -2.3 | -5.0 | nt
O=C(CN1C(=O)C2CC=CCC2C1=O)Nc1nc(-c2ccc(F)c(F)c2)cs1 (centres undefined) | 0.1 | 0.7 | 5.8 | 17.9 | 2.4 | nt
O=C(NCC1CC1)c1ccc(-n2ccnc2)c2ccoc12 | -1.1 | nt | nt | nt | nt | nt
CCN(CC)C(=O)C1=C(C)N(CCCOC)C(=O)C(CC(=O)NCCCN(C)C)C1 (centres undefined) | -1.3 | nt | nt | nt | nt | nt
C[C@@H]1COc2cccc(N3CCC[C@H]3CO)c2S(=O)(=O)N1 | 0.6 | nt | nt | nt | nt | nt
CN1CCC(N2CCN(C3CN(C4CCCC4)S(=O)(=O)C3)CC2)CC1 (centres undefined) | 0.7 | nt | nt | nt | nt | nt
CCCc1nn(-c2ccccc2)c2c1C(c1cccs1)C(C#N)=C(N)O2 (centres undefined) | 1.6 | 29.0 | 51.3* | -5.0 | 36.1 | 43.7*
Clc1ccc(OCCN2CCOCC2)cc1Cl | 0.1 | -5.2 | 5.0 | 5.1 | -8.7 | nt
O=C(Nc1cccc(C(F)(F)F)c1)Nc1nnc([C@@H]2C[C@H](O)[C@@H](CO)O2)s1 | 1.3 | nt | nt | nt | nt | nt
Cc1c(-c2ccccc2)n[nH]c1C(=O)NN | 1.8 | -7.8 | 7.9 | -4.0 | -2.5 | nt
Cc1[nH]n(-c2ncc(-c3ccccc3)s2)c(=O)c1C(c1ccc(Br)cc1)C(C#N)C#N (centres undefined) | 38.2 | 29.5 | 47.3 | 6.3 | 36.7 | nt
Cc1ccc(Nc2nc(Cl)c(C=O)s2)cc1Cl | 23.2 | 39.0 | 66.9* | 17.3 | 25.3 | 70.8*
O=C(/C=C/c1ccccc1[N+](=O)[O-])OCC(=O)c1ccccc1 | 0.1 | 12.0 | 15.7 | -13.8 | 11.4 | nt
COc1ccc(CN2C[C@@H](CO)O[C@@H](n3cnc4c(NCCN(C)C)ncnc43)C2)cc1 | 0.2 | nt | nt | nt | nt | nt
Cc1oc(-c2cccc(Cl)c2)nc1CN1CCCC(C(=O)NCc2ccco2)C1 (centres undefined) | 0.3 | 26.5 | 25.1 | 19.2 | 26.3 | nt
Cc1cccc(C)c1NC(=O)c1csc([C@@H]2O[C@H](CO)[C@H](O)[C@H](O)[C@H]2O)n1 | 0.3 | nt | nt | nt | nt | nt
O=C(Cn1cc(C(F)(F)F)ccc1=O)N1CCCc2ccccc21 | -0.5 | -1.0 | 3.1 | -4.5 | 3.6 | nt
O=C(NCc1cccc(OC(F)(F)F)c1)c1cccc2c1C(=O)c1ccc(-c3ccc(F)cc3OCc3ccccc3)cc1S2(=O)=O | 1.4 | 1.1 | 8.0 | -16.2 | 17.4 | nt
CCCc1[nH][nH]c(=O)c1C(c1ccc(Br)cc1)C(C#N)C#N (centres undefined) | 0.2 | 34.9 | 59.4* | 36.2 | 32.9 | 35.0
COc1ccc(C(C)=NOC(=O)c2c(-c3ccccc3Cl)noc2C)cc1CN1CCOCC1 | 0.0 | nt | nt | nt | nt | nt
SMILES | MPTP block | TIM10 inh | tim23-1 inh | Mdm2-MdmX inh | tim10-1 inh | tim23-1 confirm
CN(C)c1ccc(Nc2nc(-c3cccnc3)cs2)cc1 | -7.8 | -4.8 | -3.8 | -66.5 | 12.2 | nt
Cc1ccccc1Nc1nc2ccccc2s1 | -0.4 | 21.7 | 50.2* | -118.2 | 31.6 | 35.2
O=C(COC(=O)/C=C/c1cccc(Br)c1)NC1CCCCC1 | -1.7 | -2.2 | 4.2 | -25.3 | 4.6 | nt
N#Cc1nc(-c2cccs2)oc1NCc1ccccc1Cl | 1.9 | 14.2 | 55.6* | 26.5 | 38.0 | 53.5*
Cc1nc2ccccc2nc1Nc1cccc(Cl)c1 | 2.8 | 26.2 | 61.0* | 13.1 | 38.9 | 41.4*
COc1cc(CNc2ccc(O)cc2)cc(Br)c1OCc1ccccc1 | 1.3 | 14.2 | 50.4* | 0.6 | 17.8 | 55.2*
COc1c(Cl)cccc1-c1cn2ccccc2n1 | 1.8 | 20.2 | 55.3* | -94.4 | 5.7 | 33.8
COc1cc(/C=C/c2ccc(O)cc2)cc(OC)c1 | 1.6 | 18.6 | 51.3* | 2.6 | 26.2 | 27.6
CC(C)c1ccc(NC(=O)C(c2ccccc2)N2CCC3(CC2)OCCO3)cc1 (centres undefined) | 0.2 | 37.6 | 52.1* | -17.5 | 34.7 | 50.2*
C=CCN1c2ccc(Br)cc2C(=O)CS1(=O)=O | 1.5 | 34.9 | 57.8* | -1.3 | 33.7 | 54.5*
COc1ccc(/C=C(\C#N)C(=O)NC(C)c2ccccc2)cc1O (centres undefined) | -1.4 | 19.5 | 55.7* | -9.9 | 28.8 | 43.7*
c1ccc(NN=C(c2ccccc2)c2cccs2)cc1 | 1.5 | nt | nt | nt | nt | nt
CC12CCC(CC1O)C2C(=O)O (centres undefined) | 0.2 | nt | nt | nt | nt | nt
CSc1ccc(-c2cc3c(c4c2ccn4C)C2CCC3O2)cc1 (centres undefined) | 1.9 | nt | nt | nt | nt | nt
COc1cc(NC(=O)c2cc3sccc3n2C)cc(OC)c1 | -0.2 | 31.3 | 53.0* | -91.2 | 32.4 | 43.5*
COc1ccc(CCN(/C=C2\Sc3ccccc3C2=O)C(C)=O)cc1OC | 3.4 | 20.9 | 50.4* | 19.9 | 14.9 | 51.9*
CC(=O)Nc1ccc2c(c1)C(=O)c1ccccc1C2=O | 1.9 | 28.8 | 3.5 | -108.9 | 16.4 | nt
COc1ccc(/C=C/C(=O)c2c(C)cc(C)[nH]c2=O)c2ccccc12 | 1.3 | 15.3 | 21.2 | 4.5 | 11.2 | nt
COc1ccccc1C(=O)COC(=O)Cc1ccccc1F | -1.0 | 13.6 | 52.2* | 23.9 | 19.4 | 53.5*
CCCCN(C(=O)c1ccc2c(c1)OCCO2)c1c(N)n(CC(C)C)c(=O)[nH]c1=O | -1.3 | 6.0 | 57.6* | 6.0 | 12.0 | 58.0*
CCOc1ccc(NC(=O)c2sc3nc4n(c(=O)c3c2C)CCC4)cc1 | -1.9 | 2.5 | 9.0 | 13.7 | 13.4 | nt
CCOC(=O)Nc1ccc2c(c1)Nc1ccccc1S2 | 11.8 | 35.6 | 61.7* | -4.4 | 33.0 | 51.7*
COc1ccc(N=c2cc(-c3ccc(OC)cc3)oc3ccccc23)cc1 | 26.7 | 29.8 | 50.9* | 7.9 | 27.1 | 39.1*
C/C(=N\OC(=O)c1c(-c2ccccc2Cl)noc1C)c1ccncc1 | -3.4 | 15.8 | -5.8 | -35.8 | 8.7 | nt
Cc1nnc(SCC(=O)Nc2nsc(-c3ccc(C(C)(C)C)cc3)n2)s1 | 0.4 | 17.8 | 51.5* | -161.8 | 39.4 | 41.2*
CNc1cc(-c2cc(OC)ccc2OC)ncn1 | 0.0 | nt | nt | nt | nt | nt
Cc1cc(NC(=O)COC(=O)c2ccccc2O)no1 | 0.3 | 0.1 | 5.3 | -7.5 | -2.0 | nt
O=C(CSc1ccccc1)N/N=C/c1ccccc1O | -0.5 | 18.9 | 52.3* | 42.3 | 24.5 | 55.2*
CCCOc1ccc(F)cc1-c1cc(C(=O)NCc2cccs2)[nH]n1 | 0.9 | nt | nt | nt | nt | nt
